Most compounds without a hit are left out; they make up all but 22% or so of the library.
Shiga inhibitor = Shiga toxin inhibition; Vero cells, Shiga toxin protein synthesis inhibition reporter; inhibition, % at 38.7 µM; actives 9.2% (n = 290,000); AID 2315; in the data active means inhibition mostly above about 28%, no sharp cut-off; inactive means mostly below about 43%; further: 0% is about no effect
Pf growth 96h = P. falciparum growth inhibition at 96 hours. P. falciparum luciferase reporter growth, 96 h. Potency, µM (series often up to 28.7 µM), without a hit: at the highest dose activity change, negative = inhibition, actives largely listed as inhibitors. actives 6.9% (n = 320,000); further: potency means the concentration at half of the fitted maximal effect; on the % scale 0 is the no-effect control and ±100 the full control effect
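Luminescence readout: decreased luciferase signal marks inhibited growth of reporter-expressing P. falciparum in infected red cells (2% hematocrit, 0.05% parasitemia final), exposed to compound two generations (96 h, 37 C, 5% CO2).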
Pf growth 48h = P. falciparum growth inhibition at 48 hours (one generation). AID 504832. P. falciparum luciferase growth in erythrocytes, 48 h. Potency, µM (top dose mostly 28.7 µM), for the others: top-dose activity change, negative = inhibition, hits mostly inhibitors. actives 5.9% (n = 310,000); further: potency means the concentration at half of the fitted maximal effect; on the % scale 0 is the no-effect control and ±100 the full control effect
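Here the parasites carry a stable luciferase gene and grow inside erythrocytes in Albumax-based RPMI medium with compound for one erythrocytic cycle. Activity is scored as loss of luminescent signal.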
LmPK inh = blocks Leishmania mexicana pyruvate kinase activity; Q27686; purified LmPK, Kinase-Glo ATP luminescence, 1 h; Potency, µM (highest dose often 57.5 µM), for the others: at the top dose activity change, negative = inhibition, actives largely listed as inhibitors; actives 0.37% (n = 290,000); AID 1721; further: potency means the concentration at half of the fitted maximal effect; on the % scale 0 is the no-effect control and ±100 the full control effect
Target sequence (Q27686 whole entry, looked up): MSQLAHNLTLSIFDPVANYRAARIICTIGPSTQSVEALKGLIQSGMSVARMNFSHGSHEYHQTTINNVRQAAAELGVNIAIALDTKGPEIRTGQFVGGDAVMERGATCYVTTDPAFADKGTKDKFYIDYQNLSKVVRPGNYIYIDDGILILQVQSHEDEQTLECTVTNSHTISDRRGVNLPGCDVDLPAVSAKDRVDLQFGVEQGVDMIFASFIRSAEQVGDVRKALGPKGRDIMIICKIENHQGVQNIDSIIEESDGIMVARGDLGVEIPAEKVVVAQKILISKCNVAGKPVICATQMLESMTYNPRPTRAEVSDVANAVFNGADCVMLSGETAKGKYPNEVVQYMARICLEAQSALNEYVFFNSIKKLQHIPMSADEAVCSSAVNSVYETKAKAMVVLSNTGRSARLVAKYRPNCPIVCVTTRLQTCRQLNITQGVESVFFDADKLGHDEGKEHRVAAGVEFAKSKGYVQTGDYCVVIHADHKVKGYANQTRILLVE
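ATP generated from ADP (0.1 mM) and PEP (0.5 mM) by 0.1 nM LmPK over 1 h at room temperature (pH 7.2 imidazole buffer) was detected by coupled luciferase luminescence. Values were normalized to uninhibited and no-enzyme wells.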
CHX counter = counter-screen hit for Shiga toxin inhibitors, cycloheximide; cell reporter, cycloheximide protein synthesis inhibition counterscreen; max response, %; actives 12% (n = 300,000); AID 2314; in the data active means max response mostly above about 13%, no sharp cut-off; inactive means mostly below about 14%; further: read at 38.3 µM for the half of the compounds with a filed dose; 0% is about no effect
An asterisk follows results filed as active; u = inconclusive; x = no result given; [ ] = another dose, or the depositor's remark. Unless noted, the call rests on the fitted dose curve; in most records, active means well fitted inhibition curve with a large enough effect; inconclusive means small, poorly fitted or top-dose-only effect, or another doubt; inactive means no such curve, though single readings can be large or run the other way.

SMILES	Shiga inhibitor	Pf growth 96h	Pf growth 48h	LmPK inh	CHX counter
Cc1cc(NS(=O)(=O)c2ccc(NC(=O)CCCOc3cccc(C)c3C)cc2)no1	-6.9	-2.1%	-18.8%	0.0%	-2.6
CC(=O)Nc1ccc(S(=O)(=O)N2CCC(NC(=O)C(Cc3ccccc3F)NC(C)=O)CC2)cc1 (stereo not given)	-6.9	-10.1%	-3.7%	1.4%	-4.2
Cc1ccc(S(=O)(=O)NCCc2ccncc2)cc1[N+](=O)[O-]	-9.2	u	u	-8.2%	1.6
COc1ccc(C)cc1NC(=O)C(=O)NNC(=O)COc1ccc(Cl)cc1	-15.4	42.3%	5.8%	-2.0%	-1.6
Cc1nn(C)c2ncc(C(=O)c3cc(F)ccc3O)cc12	-9.7	10.4µM*	x	9.9%	-2.2
COc1cccc(N2CCN(Cc3ccsc3)CC2)c1	21.8	u	x	4.6%	7.4
COc1ccc(CCNC(=O)c2nnn(-c3ccc4c(c3)OCCO4)c2N)cc1OC	151.1*	0.4%	151.3%	7.5%	70.0*
CCOc1ccc(NC(=O)c2cc(OC)nc3ccccc23)cc1	1.8	-26.0%	21.4%[0.00184 µM]	-2.1%	-1.2
Brc1ccc(-c2noc(-c3ccccn3)n2)o1	81.1*	39.5%	246.1%	u	45.3*
Cc1ccc(C(=O)O)cc1S(=O)(=O)Nc1ccccc1C(=O)NC1CC1	x	0.4%	u	x	x
COC(=O)c1sccc1NC(=O)Nc1cccc(OC)c1	39.8*	-1.8%	16.7%	-16.7%	45.3*
COc1ccc(NS(=O)(=O)c2cc(NC(=O)c3ccc(=O)[nH]c3)ccc2C)cc1	x	-16.4%	14.3%	x	x
O=C(NOCc1ccccc1)c1ccccc1	x	147.6%	79.0%	x	x
CCOCCc1nnc(NC(=O)C2CC(=O)N(c3ccc(OCC)cc3)C2)s1 (stereo not given)	1.2	u	19.4%	1.5%	-3.5
C=CCN1C(=O)C(CC(=O)NCC)SC1=Nc1ccccc1OC (stereo not given)	-7.1	-15.9%	5.7%	-1.4%	-1.4
Cc1ccc(C)n1NC(=O)c1ccccc1[N+](=O)[O-]	-6.0	-28.4%	0.7%	-2.9%	-2.4
O=C(Nc1ccc(N2CCOCC2)c(Cl)c1)c1ccc(-n2cnnc2)cc1	-5.6	u	3.4%	-4.9%	-4.0
CCN(CC)S(=O)(=O)c1ccc(C(=O)OCC(=O)Nc2ccc(-c3nc4ccc(C)cc4s3)cc2)cc1	114.7*	279.3%	227.4%	-0.2%	74.5*
CCSc1nc2c(c(-c3ccc(C)o3)c1C#N)CCCC2	-1.6	-19.3%	-24.4%	-0.7%	5.8
CCn1c(COc2ccccc2C)nc2ccccc21	38.7*	u	97.9%	-23.1%	33.3*
O=C(O)C1CCCCC1C(=O)Nc1nc(-c2ccc(Cl)s2)cs1 (stereo not given)	2.0	-16.6%	33.5%	2.8%	-0.9
O=S(=O)(Nc1ccc(Cl)c(Cl)c1)N1CCOCC1	12.9	4.65µM*	7.2%	-0.5%	-0.5
COCc1c(C(=O)Nc2ccc(Cl)cc2F)oc2ccccc12	185.4*	67.5%	76.5%	1.0%[11.5 µM]	29.3*
COc1cccc(CNc2ccc(Br)cn2)c1O	71.7*	173.0%	-64.9%	0.4%	43.4*
CCn1ccnc1CN(C)Cc1c(C(=O)N2C[C@@H](C)O[C@@H](C)C2)nc2ccc(Cl)cn12	8.3	-23.3%	-18.6%	-3.6%	-4.3
SMILES	Shiga inhibitor	Pf growth 96h	Pf growth 48h	LmPK inh	CHX counter
CCc1ccc(NC(=S)Nc2ccc(S(=O)(=O)Nc3ncccn3)cc2)cc1	25.7	23.2%	8.6%	1.1%	15.7
O=C(Nc1nnc(SCc2ccc(F)cc2)s1)c1cnccn1	-6.2	-34.6%	-14.1%	-1.0%	13.6
CCOc1ccc(/C=C(\C)C(=O)c2c(C)cc(C)[nH]c2=O)cc1	-29.7	157.9%	0.7%	2.5%	-1.3
C=C(C)COc1ccc(-c2[nH]ncc2-c2ccccc2)c(O)c1	13.0	u	10.4µM*	-3.2%	-0.6
CSc1ccc(C(=O)C2CCCN(C(=O)Cn3cnnn3)C2)cc1 (stereo not given)	-3.9	u	1.4%	-10.5%	-2.0
Clc1cncc(Cl)c1NNc1c2ccccc2nc2ccccc12	19.4	25.1%	2.94µM*	4.0%	-0.3
O=C(/C=C/c1ccc(Br)cc1)NC(=S)N1CCOCC1	67.2*	33.8%	28.8%	u	53.5*
COc1ccc(-c2nc(-c3cccs3)no2)cc1	-13.5	261.1%	114.6%	15.8µM*	9.7
CN1CCN(c2ccc(NC(=O)CSc3ccccc3)cc2F)CC1	61.5*	133.3%	148.6%	-4.5%	49.5*
Fc1c(F)c(F)c(SCn2cc(Br)cn2)c(F)c1F	x	-23.2%	13.1%	x	x
CCC(C)c1ccc(C(C)NC(=S)NC2CCCCC2)cc1 (stereo not given)	12.4	9.28µM*	7.38µM*	-1.8%	6.5
Cc1nc(N2CCN(c3ccccn3)CC2)c2c(C)c(C(=O)Nc3ccc(F)cc3F)sc2n1	15.1	-15.2%	8.28µM*	-4.7%	16.1
CC(=O)Nc1cc(Cl)ccc1OS(=O)(=O)c1ccc(C)cc1	-10.1	279.4%	19.8%	-1.9%	-1.3
Cc1[nH]n(C)c(=O)c1[N+](=O)[O-]	-6.0	34.8%	1.5%	-2.7%	-1.5
Cc1ccc2c(c1)/C(=N/OC(=O)c1ccc(F)cc1)CCS2	15.5	-4.0%	-9.5%	1.4%	-5.9
CCN(CC(=O)Nc1c(F)cccc1F)C(=O)c1ccc(N2C(=O)c3ccccc3C2=O)cc1	x	2.8%	15.0%	x	x
Nc1c2c(nc3sc4c(c13)CCCC4)CCCC2	107.1*	133.1%	u	-2.9%	26.0*
CCc1cc(Cn2nc(-c3ccccc3)cc2C(=O)NCc2ccc(C)cc2)on1	x	48.4%	22.7%	x	x
CC(C)Cc1cc(C(=O)Nc2c(F)cc(F)cc2Br)no1	36.8*	u	u	7.2%	21.0
Cc1ccc(-n2c(-c3ccco3)n[nH]c2=S)cc1	19.8	u	33.2%	u	-0.7
CSc1ccccc1C(=O)C1CCCN(C(=O)CCN2CCCO2)C1 (stereo not given)	8.8	5.22µM*	37.3%	-3.6%	2.1
Cc1cc(NC(=O)COc2ccccc2C)no1	110.2*	-26.9%	174.5%	7.3%	46.2*
Cc1ccc(C2=NN(S(C)(=O)=O)C(c3ccc4nccnc4c3)C2)cc1 (stereo not given)	46.0*	63.1%	99.5%	-0.6%	18.6*
CC(=O)c1cccc(NC(=O)N2CCC(c3ccc(C)cc3)C2)c1 (stereo not given)	48.6*	14.5%	16.8%	4.6%	27.3
O=C(CN1CCCc2ccccc21)N/N=C/c1ccccc1	21.5	-8.6%	-3.7%	5.5%	21.3*
SMILES	Shiga inhibitor	Pf growth 96h	Pf growth 48h	LmPK inh	CHX counter
Cc1ccnc(NCc2ccccc2O)c1	x	9.2%	-6.8%	3.8%	14.2*
CC1CN(C(=O)c2ccc(-c3cccc(C(F)(F)F)c3)o2)CC(C)O1 (stereo not given)	x	u	13.1µM*	x	x
O=C(COC(=O)Cc1ccccc1[N+](=O)[O-])NCc1ccc(F)cc1	-2.8	38.4%	14.8%	-0.4%	-1.4
COc1ccc(OCc2cc(C(=O)N[C@H]3CCCCNC3=O)no2)c(Cl)c1	58.3*	-24.3%	40.0%	-1.1%	49.2*
Cc1cccc(NC(=O)CSc2nnc(C)c(=O)n2N)c1	1.5	35.2%	10.1%	-3.2%[11.5 µM]	-1.9
CCn1c(SCC(=O)Nc2cccc(F)c2)nc2c(c1=O)SC(C)C2 (stereo not given)	4.1	2.62µM*	4.15µM*	1.9%	-1.8
CC(C)(C)NS(=O)(=O)c1cc(C(=O)Nc2sccc2C#N)ccc1Cl	41.0	21.1%	1.8%	2.0%	9.2
CCCCn1c(N)c(N(CC(C)C)C(=O)C2CCN(C(=O)c3ccc(Cl)cc3)CC2)c(=O)[nH]c1=O	x	6.2%	3.0%	x	x
Cc1nc2cc(NC(=O)N3CCCC3)ccc2n1C	10.9	-14.8%	122.6%	1.0%	2.9
